In PubChem BioAssay (NCATS):
Results filed as inconclusive are left out. The source made the active and inactive calls. The call rests on the fitted dose curve; in most records, active means well fitted inhibition curve with a large enough effect; inconclusive means small, poorly fitted or top-dose-only effect; inactive means flat fitted curve, though single readings scatter.

test system: W2; experiment: qHTS profiling for inhibitors of Plasmodium falciparum proliferation (AID 504749); further: nearly all actives have a fitted effect of over 60% in size; settings: P. falciparum in erythrocytes, SYBR Green DNA, 72 h; series mostly up to 28.7 µM
In short: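 P. falciparum-infected erythrocytes (0.3% parasitemia, 2.5% hematocrit final) were exposed to compounds for 72 h at 37 C in 5% CO2, then lysed with SYBR Green buffer overnight at room temperature; parasite DNA fluorescence was normalized to artemisinin and DMSO controls.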
Potency means the concentration at half of the fitted maximal effect.

Compound	Potency
CNCCC(Oc1ccccc1OC)c1ccccc1 (configuration not stated)	4.26 µM (active)
CCC(=O)c1ccc2c(c1)N(CCCN(C)C)c1ccccc1S2	3.01 µM (active)
c1cc(CN2CCCCC2)cc(OCCCNc2nc3ccccc3s2)c1	4.78 µM (active)
CN(C)CCCN1c2ccccc2Sc2ccccc21	0.572 µM (active)
NC(N)=NC(=O)Cc1c(Cl)cccc1Cl	6.75 µM (active)
CN1C[C@H](C(=O)N[C@]2(C)O[C@@]3(O)[C@@H]4CCCN4C(=O)[C@H](Cc4ccccc4)N3C2=O)C[C@@H]2c3cccc4[nH]cc(c34)C[C@H]21	1.51 µM (active)
Cc1nc2ccccn2c(=O)c1CCN1CCC(C(=O)c2ccc(F)cc2)CC1	6.01 µM (active)
CN(C)CC[C@@H](c1ccc(Br)cc1)c1ccccn1	0.849 µM (active)
COc1ccc(CN(CCN(C)C)c2ccccn2)cc1	7.57 µM (active)
CCCC(C(=O)OCCN(CC)CC)(c1ccccc1)c1ccccc1	7.57 µM (active)
CN(C)CCN(Cc1cccs1)c1ccccn1	1.9 µM (active)
CC(=O)[C@]1(O)Cc2c(O)c3c(c(O)c2[C@@H](O[C@H]2C[C@H](N)[C@H](O)[C@H](C)O2)C1)C(=O)c1ccccc1C3=O	1.69 µM (active)
Brc1c(NC2=NCCN2)ccc2nccnc12	5.36 µM (active)
C=CCc1ccccc1OCC(O)CNC(C)C (configuration not stated)	2.39 µM (active)
CC(C)(C)c1ccc(C(=O)CCCN2CCC(OC(c3ccccc3)c3ccccc3)CC2)cc1	4.78 µM (active)
NC(N)=N/N=C/c1c(Cl)cccc1Cl	12 µM (active)
CN(C)CCCN1c2ccccc2Sc2ccc(C(F)(F)F)cc21	6.75 µM (active)
CC1=C(C)C(=O)C(CCCCC#CCCCC#CCO)=C(C)C1=O	6.01 µM (active)
CCCN1C[C@H](CSC)C[C@@H]2c3cccc4[nH]cc(c34)C[C@H]21	5.36 µM (active)
NC(=Nc1ccccc1)Nc1ccccc1	9.53 µM (active)
CN(C)C/C=C(/c1ccc(Br)cc1)c1cccnc1	8.49 µM (active)
O=C1NCN(c2ccccc2)C12CCN(CCCC(c1ccc(F)cc1)c1ccc(F)cc1)CC2	2.39 µM (active)
CN(C)CC/C=C1\c2ccccc2COc2ccccc21	1.2 µM (active)
OC(CCN1CCCCC1)(c1ccccc1)C1CCCCC1 (configuration not stated)	6.01 µM (active)
COc1cc(C(=O)OCCCN2CCCN(CCCOC(=O)c3cc(OC)c(OC)c(OC)c3)CC2)cc(OC)c1OC	3.01 µM (active)
O=C(CCCN1CCC(O)(c2cccc(C(F)(F)F)c2)CC1)c1ccc(F)cc1	2.69 µM (active)
COc1ccc(CCN(C)CCCC(C#N)(c2cc(OC)c(OC)c(OC)c2)C(C)C)cc1OC (configuration not stated)	2.39 µM (active)
